Measured values reported in PubChem BioAssay (Tox21).
Unmarked numbers belong to inactive results. Results filed as inconclusive are left out. Entries that show only a call come without a potency. Activity calls are given as the source filed them. Unless noted, calls come from the whole dose curve; as a rule, active = well fitted curve in the direction sought with a large enough effect in the repeat runs; inconclusive = weak or mixed curves; inactive = no such curve, though single readings can be large; an effect the other way counts as inactive or inconclusive.

How the values were obtained:
[1] = qHTS assay to identify small molecule antagonists of the estrogen related receptor (ERR) signaling pathway from Tox21 library - cell viability counter screen (AID 1224834); note: nearly all actives have a fitted effect of over 30% in size
How it was run: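 Cytotoxicity of test substances is gauged in the same ERR cells used for the antagonist screen, after 17.5 h of compound treatment at 37 C, by CellTiter-Fluor fluorescence measured after 30 min.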

[2] = molecular target: Luciferin 4-monooxygenase (Photinus pyralis) (UniProt P08659); assay: qHTS assay to identify small molecule inhibitors of firefly luciferase (AID 1224835); note: series mostly up to about 120 µM; nearly all actives have a fitted effect of over 25% in size
How it was run: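 Inhibition of purified Photinus luciferase is measured by luminescence. Substrate levels (D-luciferin, ATP) sit at their KM values. Each compound is tested in a concentration series.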

[3] = qHTS assay to identify small molecule agonists of the constitutive androstane receptor (CAR) signaling pathway - cell viability counter screen (AID 1224836); note: series mostly up to about 92 µM; nearly all actives have a fitted effect of over 45% in size
How it was run: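 HepG2 cells stably carrying hCAR and a CYP2B6-2.2kb reporter were plated 4 h, then given compounds at 15 concentrations plus PK11195 (final 0.75 uM). After 23 h at 37 C, viability was read by CellTiter-Fluor fluorescence.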

[4] = qHTS assay to identify small molecule antagonists of the constitutive androstane receptor (CAR) signaling pathway - cell viability counter screen (AID 1224837); note: series mostly up to about 92 µM; nearly all actives have a fitted effect of over 45% in size
How it was run: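 Multiplexed cytotoxicity read-out for the CAR antagonist screen: double-stable HepG2-CYP2B6-hCAR cells co-treated with 50 nM CITCO (final) and compound over 15 concentrations, incubated 23 hr, then assessed by CellTiter-Fluor fluorescence.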

[5] = molecular target: Nuclear receptor subfamily 1 group I member 3 (Homo sapiens) (UniProt Q14994); assay: qHTS assay to identify small molecule antagonists of the constitutive androstane receptor (CAR) signaling pathway (AID 1224838); note: nearly all actives have a fitted effect of over 40% in size; note: potency is the fitted concentration of half-maximal effect
How it was run: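 Compounds were titrated across 15 concentrations onto HepG2 cells double-stably expressing hCAR and a CYP2B6-2.2kb reporter, together with 50 nM CITCO (final). After 24 h at 37 C, luciferase activity was measured by luminescence.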

[6] = molecular target: Nuclear receptor subfamily 1 group I member 3 (Homo sapiens) (UniProt Q14994); assay: qHTS assay to identify small molecule agonists of the constitutive androstane receptor (CAR) signaling pathway (AID 1224839);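 note: HepG2 cells stably carrying human CAR and a CYP2B6 luciferase reporter; series mostly up to about 92 µM; nearly all actives have a fitted effect of over 15% in size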
How it was run: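 HepG2 cells stably expressing hCAR and a CYP2B6-2.2kb luciferase reporter were treated with compounds at 15 concentrations plus 0.75 uM PK11195 (final) for 24 h at 37 C; luminescence was read after ONE-Glo addition.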

[7] = qHTS assay to identify small molecule antagonists of the estrogen related receptor signaling pathway with the pleiotropic PPARgamma coactivator (PGC) from Tox21 10K library - cell viability counter screen (AID 1224840; active = well fitted cell-killing curve with a large enough effect in the repeat runs, not every such curve was filed as active; note: nearly all actives have a fitted effect of over 40% in size)
How it was run: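 Step one, plate 2,000 PGC/ERR cells per well; step two, incubate 6 h at 37 C/5% CO2; step three, pin-transfer compounds; step four, incubate 17.5 h; step five, add CellTiter-Fluor and read fluorescence after 30 min.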

[8] = molecular target: Thyrotropin receptor (Homo sapiens) (UniProt P16473); assay: qHTS assay to identify small molecule agonists of the thyroid stimulating hormone receptor (TSHR) signaling pathway (AID 1224843; calls by dose curve; note: nearly all actives have a fitted effect of over 45% in size)
How it was run: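 HEK293 cells stably bearing the thyrotropin receptor were plated at 800 cells/well and challenged with compound (30 min, RT). Accumulated cAMP was quantified via cAMP-d2 competing for cryptate-tagged antibody.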

[9] = qHTS assay to identify small molecule agonists of the hypoxia (HIF-1) signaling pathway - cell viability counter screen (AID 1224844; calls by dose curve; note: nearly all actives have a fitted effect of over 50% in size)
How it was run: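 Tox21 10K compounds were added to HRE-bla ME-180 cells (0.5% dialyzed FBS) and incubated 17 hrs at 37C; ATP-based CellTiter-Glo luminescence then reported cell viability in the same wells.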

[10] = qHTS assay to identify small molecule agonists of H2AX - cell viability counter screen (AID 1224847; calls by dose curve; note: top concentration of the series differs between compounds; nearly all actives have a fitted effect of over 30% in size)
How it was run: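 Wild-type CHO-K1 cells (10% FBS medium) were plated overnight at 37C, exposed to compounds at 15 concentrations for 3 hr at 37C (0.76% DMSO final), and viability was read as CellTiter-Glo luminescence after 30 min at room temperature.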

[11] = qHTS RealTime-Glo MT Cell Viability Assay in HepG2 cells - 24 hour (AID 1224867); note: nearly all actives have a fitted effect of over 50% in size
How it was run: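 Cell number in HepG2 cultures estimated from NanoLuc luminescence generated by metabolic reduction of a prosubstrate by living cells. The homogeneous, nonlytic format allowed repeated reads at 0, 8, 16, 24, 32 and 40 h of compound exposure.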

[12] = qHTS RealTime-Glo MT Cell Viability Assay in HEK293 cells - 32 hour (AID 1224868); note: nearly all actives have a fitted effect of over 50% in size; note: potency is the fitted concentration of half-maximal effect
How it was run: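 Homogeneous bioluminescent viability format in HEK293 cells (600 cells/well). Following 5 h at 37 C/5% CO2, 23 nL compound was pintooled; the signal was measured repeatedly during 40 h incubation.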

[13] = qHTS RealTime-Glo MT Cell Viability Assay in HepG2 cells - 40 hour (AID 1224870); note: nearly all actives have a fitted effect of over 50% in size
How it was run: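 Real-time viability: cells seeded at 600 per well together with NanoLuc and cell-permeant prosubstrate, compounds added after 5 h incubation. Luminescence tracked at 0, 8, 16, 24, 32 and 40 h of exposure.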

[14] = qHTS assay to identify small molecule agonists of the hypoxia (HIF-1) signaling pathway (AID 1224846; active = well fitted activation curve with a large enough effect in the signal ratio in the repeat runs, not every such curve was filed as active; the % refers to the signal ratio)
How it was run: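 Steps: seed ME-180 HRE-bla cells (2,000/well, 0.5% dialyzed FBS); incubate 5 hrs at 37C; pin-transfer compounds or DMSO; incubate 17 hrs; add LiveBLAzer B/G substrate CCF4-AM; measure reporter activation by FRET.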

[15] = A CellTox Green Cytotoxicity Assay to monitor cytotoxicity in HEK293 cells - 0 hour (AID 1224869); note: nearly all actives have a fitted effect of over 50% in size
How it was run: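 Cytotoxicity was tracked continuously in HEK293 cells by a DNA-binding dye excluded from viable cells. Compounds were transferred in DMSO 5 h after seeding; fluorescence was recorded at intervals up to 40 h.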

[16] = qHTS assay to identify small molecule agonists of H2AX (AID 1224845; active = well fitted activation curve with a large enough effect in the signal ratio in the repeat runs, not every such curve was filed as active; the % refers to the signal ratio; note: potency is the fitted concentration of half-maximal effect)
How it was run: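 Phospho-H2AX Ser139 measured by HTRF (ex 320 nm; em 665 and 620 nm) after 24 hr antibody incubation. Compounds, 15 concentrations, 0.76% DMSO, were applied to CHO-K1 cells for 3hr at 37C before lysis.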

Chain of Thyrotropin receptor (Homo sapiens) (P16473 whole entry, looked up): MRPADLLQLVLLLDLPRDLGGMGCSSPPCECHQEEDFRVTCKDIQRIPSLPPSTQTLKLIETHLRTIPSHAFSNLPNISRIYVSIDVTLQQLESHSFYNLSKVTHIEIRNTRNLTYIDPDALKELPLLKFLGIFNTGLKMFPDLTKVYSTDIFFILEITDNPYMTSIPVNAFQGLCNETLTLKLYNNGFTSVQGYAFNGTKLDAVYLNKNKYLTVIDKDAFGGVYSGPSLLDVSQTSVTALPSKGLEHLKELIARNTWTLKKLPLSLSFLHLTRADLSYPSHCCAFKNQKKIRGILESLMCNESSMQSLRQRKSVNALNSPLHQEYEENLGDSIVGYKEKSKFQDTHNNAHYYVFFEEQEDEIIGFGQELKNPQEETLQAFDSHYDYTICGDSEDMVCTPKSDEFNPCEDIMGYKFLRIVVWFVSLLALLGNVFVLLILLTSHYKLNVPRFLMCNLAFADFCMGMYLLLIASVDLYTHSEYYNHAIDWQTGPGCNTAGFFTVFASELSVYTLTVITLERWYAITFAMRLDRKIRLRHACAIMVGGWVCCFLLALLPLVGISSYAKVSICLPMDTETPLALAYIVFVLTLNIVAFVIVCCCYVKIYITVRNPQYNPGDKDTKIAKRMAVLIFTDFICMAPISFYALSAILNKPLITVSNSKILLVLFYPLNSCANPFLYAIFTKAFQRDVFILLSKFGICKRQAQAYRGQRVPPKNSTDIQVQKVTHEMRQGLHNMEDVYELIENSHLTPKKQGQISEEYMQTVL
Chain of Luciferin 4-monooxygenase (Photinus pyralis) (P08659 whole entry, looked up): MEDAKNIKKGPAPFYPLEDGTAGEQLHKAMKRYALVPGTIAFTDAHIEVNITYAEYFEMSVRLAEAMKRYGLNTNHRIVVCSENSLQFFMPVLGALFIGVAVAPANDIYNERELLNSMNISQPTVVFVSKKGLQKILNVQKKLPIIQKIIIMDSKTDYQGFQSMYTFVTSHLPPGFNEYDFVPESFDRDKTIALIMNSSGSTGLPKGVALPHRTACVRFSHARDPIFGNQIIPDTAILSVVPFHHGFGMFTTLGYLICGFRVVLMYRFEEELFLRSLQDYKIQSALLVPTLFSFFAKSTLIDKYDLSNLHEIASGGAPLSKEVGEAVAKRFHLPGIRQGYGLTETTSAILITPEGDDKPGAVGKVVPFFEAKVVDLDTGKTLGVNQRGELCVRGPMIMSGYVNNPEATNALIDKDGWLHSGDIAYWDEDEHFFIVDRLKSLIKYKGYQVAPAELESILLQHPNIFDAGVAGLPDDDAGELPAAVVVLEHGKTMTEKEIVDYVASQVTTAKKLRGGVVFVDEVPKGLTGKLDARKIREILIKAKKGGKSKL
Chain of Nuclear receptor subfamily 1 group I member 3 (Homo sapiens) (Q14994 whole entry, looked up): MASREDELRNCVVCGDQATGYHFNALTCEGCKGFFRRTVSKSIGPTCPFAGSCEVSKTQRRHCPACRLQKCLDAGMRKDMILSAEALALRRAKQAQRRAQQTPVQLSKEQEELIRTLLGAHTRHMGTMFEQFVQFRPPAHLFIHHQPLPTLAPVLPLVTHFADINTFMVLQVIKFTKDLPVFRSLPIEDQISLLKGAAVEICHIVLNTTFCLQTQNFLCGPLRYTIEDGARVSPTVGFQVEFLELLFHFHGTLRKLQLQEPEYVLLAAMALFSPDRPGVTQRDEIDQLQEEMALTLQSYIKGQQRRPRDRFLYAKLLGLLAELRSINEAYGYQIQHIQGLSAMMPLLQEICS

Row | Compound | Potency [1] | Potency [2] | outcome [3] | outcome [4] | Potency [5] | Potency [6] | outcome [7] | Potency [8] | Potency [9] | outcome [10] | outcome [11] | Potency [12] | Potency [13] | outcome [14] | outcome [15] | Potency [16]
1 | CC(=O)N1C[C@H](O)C[C@H]1C(=O)O | inactive | inactive | inactive | inactive | inactive | inactive | inactive | inactive | inactive | inactive | inactive | inactive | inactive |  |  | 
2 | CCN(C=O)CC | inactive | inactive | inactive | inactive | inactive | inactive | inactive | inactive |  | inactive | inactive | inactive | inactive | inactive | inactive | 
3 | CCCCOCCOC(=O)COc1cc(Cl)c(Cl)cc1Cl | inactive | inactive | inactive | inactive | inactive | inactive | inactive | inactive | inactive |  | inactive | inactive | inactive | inactive | inactive | inactive
4 | CC(C)C(=O)OC(=O)C(C)C | inactive | inactive | inactive | inactive | inactive | inactive | inactive | inactive | inactive | inactive | inactive | inactive | inactive | inactive | inactive | inactive
5 | CCCOC(=O)CC | inactive | inactive | inactive | inactive | inactive | inactive | inactive | inactive | inactive | inactive | inactive | inactive | inactive |  | inactive | inactive
6 | Nc1ccn([C@@H]2O[C@H](CO)[C@@H](O)C2(F)F)c(=O)n1 | inactive | inactive | inactive | inactive | 596 nM (active) | inactive | inactive | inactive | inactive | inactive | inactive | 1070 nM (active) | inactive |  | inactive | 982 nM (active)
7 | CC1OC1C1CCC2(C)OC2C1 (stereo not drawn) | inactive | inactive | inactive | inactive | inactive | inactive | inactive | inactive | inactive | inactive | inactive | inactive | inactive | inactive | inactive | inactive
8 | CC(=O)Nc1ccc(OCC(O)CNC(C)C)cc1 (stereo not drawn) | inactive | inactive | inactive | inactive | inactive | inactive | inactive | inactive | inactive | inactive | inactive | inactive | inactive | inactive | inactive | 
9 | NC(=O)N1c2ccccc2CC(=O)c2ccccc21 | inactive | inactive | inactive | inactive | inactive | inactive | inactive | inactive | inactive | inactive | inactive | inactive | inactive | inactive | inactive | inactive
10 | C=CCOCC(O)CO (stereo not drawn) | inactive | inactive | inactive | inactive | inactive | inactive | inactive | inactive | inactive |  | inactive | inactive | inactive | inactive | inactive | inactive
11 | O=C(O)CCCC[P+](c1ccccc1)(c1ccccc1)c1ccccc1 | inactive | inactive | inactive | inactive | inactive | inactive | inactive | inactive | inactive | inactive |  | inactive | inactive | inactive | inactive | inactive
12 | Nc1ccncc1N | inactive | inactive | inactive | inactive | inactive | inactive | inactive | inactive | inactive | inactive | inactive | inactive | inactive | inactive | inactive | inactive
13 | COc1ccnc(CS(=O)c2nc3cc(OC(F)F)ccc3[nH]2)c1OC (stereo not drawn) | inactive | inactive | inactive | inactive | inactive | inactive | inactive | inactive | inactive | inactive | inactive |  | inactive | inactive | inactive | inactive
14 | CN1C(C)(C)CC(O)CC1(C)C | inactive | inactive | inactive | inactive | inactive | inactive | inactive | inactive | inactive | inactive | inactive | inactive | inactive | inactive | inactive | inactive
15 | CCCCCCCCCCCCCCCCCCO | inactive | inactive | inactive | inactive | inactive | inactive | inactive | inactive | inactive | inactive | inactive | inactive | inactive | inactive | inactive | inactive
